According to publication PMC7862700, “An all-to-all approach to the identification of sequence-specific readers for epigenetic DNA modifications on cytosine”:

Key:
Assay in all cases: DAPPL (digital affinity profiling via proximity ligation, sequencing); 10 mM Tris-HCl pH 7.5, 50 mM NaCl, 1 mM DTT, 4% glycerol, room temperature, 30 min; GST-TFs on glutathione beads, 16-mer random dsDNA library, 0.1% formaldehyde crosslink after washing; high values mean tight binding
Conditions in all cases: protein: recombinant; tags: N-terminal GST; dsDNA, one strand shown
FEV = target: T1, FEV (Homo sapiens, UniProt Q99581 1-238)
T1 sequence: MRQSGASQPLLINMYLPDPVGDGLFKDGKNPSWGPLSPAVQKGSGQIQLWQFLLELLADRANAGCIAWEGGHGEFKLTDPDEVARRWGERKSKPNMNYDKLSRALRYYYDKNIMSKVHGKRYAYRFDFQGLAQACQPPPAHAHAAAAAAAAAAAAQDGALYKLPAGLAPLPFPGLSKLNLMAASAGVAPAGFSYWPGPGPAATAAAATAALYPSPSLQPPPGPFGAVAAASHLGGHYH
In short: (§1)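 Sequencing on an Illumina NextSeq500 followed washing, crosslinking with 0.1% formaldehyde, proximity ligation (BsaI/T4 ligase, 1 h, 37 °C) and PCR amplification of pools that had been incubated for 30 min at room temperature with 200 nmole of a random double-stranded 16-mer DNA library in Tris/NaCl/DTT/glycerol buffer. Each pool held DNA-barcoded human transcription factors, expressed in yeast as GST fusions and captured on glutathione beads, plus a tag-only sample. Binding signal is a hexamer's read frequency for a factor divided by its frequency in the tag-only sample.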

ETV5 = ETV5 (Homo sapiens, UniProt P41161 1-510)
Chain of ETV5 (P41161 whole entry): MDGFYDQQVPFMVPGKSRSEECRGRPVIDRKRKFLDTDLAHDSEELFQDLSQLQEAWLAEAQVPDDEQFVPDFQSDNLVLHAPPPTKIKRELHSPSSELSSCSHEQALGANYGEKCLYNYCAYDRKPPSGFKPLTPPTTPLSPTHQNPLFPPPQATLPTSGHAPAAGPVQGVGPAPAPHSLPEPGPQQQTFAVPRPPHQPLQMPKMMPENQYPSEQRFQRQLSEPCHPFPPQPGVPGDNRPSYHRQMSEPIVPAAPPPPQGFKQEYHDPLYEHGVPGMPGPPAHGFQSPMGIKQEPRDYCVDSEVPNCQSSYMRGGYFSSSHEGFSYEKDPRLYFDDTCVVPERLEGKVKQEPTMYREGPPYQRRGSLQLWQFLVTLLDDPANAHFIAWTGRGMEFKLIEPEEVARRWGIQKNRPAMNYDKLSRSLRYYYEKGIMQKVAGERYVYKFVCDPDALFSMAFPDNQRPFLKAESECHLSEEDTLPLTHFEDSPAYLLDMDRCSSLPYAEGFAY
In short: as §1

SPIC = target: T2, SPIC (Homo sapiens, UniProt Q8N5J4 1-248)
T2 sequence: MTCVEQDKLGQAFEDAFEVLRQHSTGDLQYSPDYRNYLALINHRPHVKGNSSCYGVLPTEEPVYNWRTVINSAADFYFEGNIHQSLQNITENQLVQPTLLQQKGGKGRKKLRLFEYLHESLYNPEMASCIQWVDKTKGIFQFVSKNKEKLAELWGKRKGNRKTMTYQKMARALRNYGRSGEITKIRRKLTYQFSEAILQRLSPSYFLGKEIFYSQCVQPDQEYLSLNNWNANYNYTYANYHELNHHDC
In short: as §1

ELF4 = ELF4 (Homo sapiens, UniProt Q99607 1-663)
Chain of ELF4 (Q99607 whole entry): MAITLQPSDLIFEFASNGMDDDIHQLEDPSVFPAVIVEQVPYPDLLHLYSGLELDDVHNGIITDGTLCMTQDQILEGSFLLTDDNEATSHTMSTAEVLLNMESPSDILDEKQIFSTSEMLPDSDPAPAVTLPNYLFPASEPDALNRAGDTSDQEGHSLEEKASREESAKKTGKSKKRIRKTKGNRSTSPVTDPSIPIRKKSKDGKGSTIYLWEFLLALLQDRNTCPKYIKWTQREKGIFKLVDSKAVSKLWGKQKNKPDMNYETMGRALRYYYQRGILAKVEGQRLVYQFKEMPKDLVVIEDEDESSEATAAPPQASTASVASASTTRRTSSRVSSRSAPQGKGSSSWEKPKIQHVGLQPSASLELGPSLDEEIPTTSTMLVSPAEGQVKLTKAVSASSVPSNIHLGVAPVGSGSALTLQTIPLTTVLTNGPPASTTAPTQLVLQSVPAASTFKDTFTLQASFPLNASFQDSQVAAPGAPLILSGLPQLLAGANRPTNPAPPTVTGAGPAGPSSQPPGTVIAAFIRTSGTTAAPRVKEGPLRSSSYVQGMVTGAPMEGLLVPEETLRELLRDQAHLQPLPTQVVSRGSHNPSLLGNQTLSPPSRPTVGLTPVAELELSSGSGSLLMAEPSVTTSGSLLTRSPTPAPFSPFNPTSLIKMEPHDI
In short: as §1

ELK4 = target: T3, ELK4 (Homo sapiens, UniProt P28324-2 1-405)
T3 sequence: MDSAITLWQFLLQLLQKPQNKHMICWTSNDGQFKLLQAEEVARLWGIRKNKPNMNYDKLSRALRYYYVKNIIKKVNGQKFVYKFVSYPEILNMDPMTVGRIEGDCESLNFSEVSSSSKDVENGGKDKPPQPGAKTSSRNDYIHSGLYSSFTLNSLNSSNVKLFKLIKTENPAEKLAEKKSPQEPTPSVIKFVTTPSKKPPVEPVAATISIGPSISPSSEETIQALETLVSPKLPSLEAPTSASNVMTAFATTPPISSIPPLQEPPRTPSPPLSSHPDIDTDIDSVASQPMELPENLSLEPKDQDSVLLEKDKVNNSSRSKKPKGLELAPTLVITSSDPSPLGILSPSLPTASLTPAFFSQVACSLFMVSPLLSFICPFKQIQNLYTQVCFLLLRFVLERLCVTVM
In short: as §1

ELF3 = target: T4, ELF3 (Homo sapiens, UniProt P78545 1-371)
T4 sequence: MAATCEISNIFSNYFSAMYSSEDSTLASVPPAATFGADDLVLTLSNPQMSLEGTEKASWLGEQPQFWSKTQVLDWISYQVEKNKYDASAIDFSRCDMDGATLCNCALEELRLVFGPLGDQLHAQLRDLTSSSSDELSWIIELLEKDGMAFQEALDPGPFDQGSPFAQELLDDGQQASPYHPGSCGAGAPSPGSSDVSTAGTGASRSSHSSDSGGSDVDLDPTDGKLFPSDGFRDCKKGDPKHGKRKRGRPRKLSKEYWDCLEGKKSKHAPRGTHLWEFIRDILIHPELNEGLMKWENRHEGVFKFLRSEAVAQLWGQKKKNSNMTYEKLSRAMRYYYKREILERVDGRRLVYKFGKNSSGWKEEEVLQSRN
In short: as §1

ETV1 = ETV1 (Homo sapiens, UniProt P50549 1-477)
Chain of ETV1 (P50549 whole entry): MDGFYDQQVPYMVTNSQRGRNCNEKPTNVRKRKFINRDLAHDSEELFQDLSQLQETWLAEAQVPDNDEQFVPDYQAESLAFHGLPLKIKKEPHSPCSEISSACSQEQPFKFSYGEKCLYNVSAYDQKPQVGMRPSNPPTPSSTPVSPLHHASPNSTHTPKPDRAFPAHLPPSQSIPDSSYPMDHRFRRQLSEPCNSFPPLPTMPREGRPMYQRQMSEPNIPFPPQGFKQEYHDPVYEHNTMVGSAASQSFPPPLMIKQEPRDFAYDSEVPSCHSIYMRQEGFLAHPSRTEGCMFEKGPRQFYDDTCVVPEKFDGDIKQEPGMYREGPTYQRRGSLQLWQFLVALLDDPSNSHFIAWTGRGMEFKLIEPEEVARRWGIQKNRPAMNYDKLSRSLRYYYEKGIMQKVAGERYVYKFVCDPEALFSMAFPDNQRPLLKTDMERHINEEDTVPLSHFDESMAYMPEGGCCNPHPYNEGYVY
In short: as §1

ERF = target: T5, ERF (Homo sapiens, UniProt P50548 1-548)
T5 sequence: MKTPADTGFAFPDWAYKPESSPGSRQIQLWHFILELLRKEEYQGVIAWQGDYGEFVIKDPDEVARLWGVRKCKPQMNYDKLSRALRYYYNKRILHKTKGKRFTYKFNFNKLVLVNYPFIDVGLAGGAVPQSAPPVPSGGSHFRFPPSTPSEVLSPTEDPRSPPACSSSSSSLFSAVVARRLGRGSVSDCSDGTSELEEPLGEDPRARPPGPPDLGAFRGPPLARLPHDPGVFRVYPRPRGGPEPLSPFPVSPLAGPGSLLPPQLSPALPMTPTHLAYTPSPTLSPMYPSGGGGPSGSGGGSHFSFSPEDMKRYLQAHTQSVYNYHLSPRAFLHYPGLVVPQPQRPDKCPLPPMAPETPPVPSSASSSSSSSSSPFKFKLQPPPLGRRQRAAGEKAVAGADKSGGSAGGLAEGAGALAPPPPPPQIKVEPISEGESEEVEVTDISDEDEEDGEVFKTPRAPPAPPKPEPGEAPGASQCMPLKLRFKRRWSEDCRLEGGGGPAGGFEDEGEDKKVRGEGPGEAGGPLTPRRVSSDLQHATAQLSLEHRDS
In short: as §1

ETV3L = target: T6, ETV3L (Homo sapiens, UniProt Q6ZN32 1-361)
T6 sequence: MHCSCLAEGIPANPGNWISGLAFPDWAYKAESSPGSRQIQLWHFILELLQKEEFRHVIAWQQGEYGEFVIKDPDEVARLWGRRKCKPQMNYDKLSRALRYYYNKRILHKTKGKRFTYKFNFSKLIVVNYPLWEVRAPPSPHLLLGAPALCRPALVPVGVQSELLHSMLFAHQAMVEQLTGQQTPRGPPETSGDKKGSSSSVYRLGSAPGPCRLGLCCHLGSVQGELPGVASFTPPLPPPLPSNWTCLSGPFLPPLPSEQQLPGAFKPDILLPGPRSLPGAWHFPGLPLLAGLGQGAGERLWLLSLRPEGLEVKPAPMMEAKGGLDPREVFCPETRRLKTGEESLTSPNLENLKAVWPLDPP
In short: as §1

ETS2 = target: T7, ETS2 (Homo sapiens, UniProt P15036 1-469)
T7 sequence: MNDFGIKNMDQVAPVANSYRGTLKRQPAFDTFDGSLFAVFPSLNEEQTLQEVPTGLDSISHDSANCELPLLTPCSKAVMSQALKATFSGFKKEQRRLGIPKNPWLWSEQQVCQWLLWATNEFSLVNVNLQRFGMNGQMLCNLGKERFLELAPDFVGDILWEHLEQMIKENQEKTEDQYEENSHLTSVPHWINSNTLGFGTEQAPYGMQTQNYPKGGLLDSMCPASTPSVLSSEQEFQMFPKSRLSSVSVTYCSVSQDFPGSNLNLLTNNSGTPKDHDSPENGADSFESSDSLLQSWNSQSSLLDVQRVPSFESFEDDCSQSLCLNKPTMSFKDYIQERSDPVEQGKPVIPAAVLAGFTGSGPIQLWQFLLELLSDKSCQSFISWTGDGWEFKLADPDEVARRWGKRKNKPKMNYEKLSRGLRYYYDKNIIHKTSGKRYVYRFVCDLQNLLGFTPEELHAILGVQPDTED
In short: as §1

SPDEF = target: T8, SPDEF (Homo sapiens, UniProt O95238 1-335)
T8 sequence: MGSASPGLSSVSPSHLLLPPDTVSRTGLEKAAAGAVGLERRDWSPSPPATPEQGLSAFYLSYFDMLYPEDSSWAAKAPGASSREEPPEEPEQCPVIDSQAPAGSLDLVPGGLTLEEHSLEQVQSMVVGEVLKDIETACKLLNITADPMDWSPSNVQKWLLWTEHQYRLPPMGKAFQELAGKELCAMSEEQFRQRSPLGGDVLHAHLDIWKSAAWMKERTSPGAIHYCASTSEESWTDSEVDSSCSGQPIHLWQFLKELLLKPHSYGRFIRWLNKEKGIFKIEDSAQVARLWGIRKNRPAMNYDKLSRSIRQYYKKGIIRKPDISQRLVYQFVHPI
In short: as §1

ETV7 = target: T9, ETV7 (Homo sapiens, UniProt Q9Y603 1-341)
T9 sequence: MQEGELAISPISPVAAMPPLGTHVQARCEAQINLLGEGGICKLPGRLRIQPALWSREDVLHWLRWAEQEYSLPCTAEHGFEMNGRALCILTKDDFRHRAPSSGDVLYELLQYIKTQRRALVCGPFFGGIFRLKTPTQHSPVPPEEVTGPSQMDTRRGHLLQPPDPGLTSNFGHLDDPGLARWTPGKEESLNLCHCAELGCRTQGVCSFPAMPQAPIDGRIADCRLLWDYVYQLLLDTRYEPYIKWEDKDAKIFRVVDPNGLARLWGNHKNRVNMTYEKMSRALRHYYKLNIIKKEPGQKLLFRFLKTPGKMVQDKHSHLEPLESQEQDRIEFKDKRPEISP
In short: as §1

ELF5 = target: T10, ELF5 (Homo sapiens, UniProt Q9UKW6-2 1-255)
T10 sequence: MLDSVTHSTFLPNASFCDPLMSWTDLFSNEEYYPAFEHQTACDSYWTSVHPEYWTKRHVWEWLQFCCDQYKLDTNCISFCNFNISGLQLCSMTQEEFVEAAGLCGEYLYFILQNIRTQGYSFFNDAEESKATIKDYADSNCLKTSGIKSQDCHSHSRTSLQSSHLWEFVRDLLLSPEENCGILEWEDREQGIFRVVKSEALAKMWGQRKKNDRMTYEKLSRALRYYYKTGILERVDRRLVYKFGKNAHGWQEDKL
In short: as §1

ETV3 = target: T11, ETV3 (Homo sapiens, UniProt P41162-2 1-143)
T11 sequence: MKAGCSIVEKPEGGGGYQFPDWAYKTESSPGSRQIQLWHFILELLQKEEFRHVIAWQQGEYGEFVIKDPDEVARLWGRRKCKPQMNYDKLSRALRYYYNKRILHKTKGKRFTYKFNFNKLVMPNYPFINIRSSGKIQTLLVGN
In short: as §1

ETV6 = ETV6 (Homo sapiens, UniProt P41212 1-452)
Chain of ETV6 (P41212 whole entry): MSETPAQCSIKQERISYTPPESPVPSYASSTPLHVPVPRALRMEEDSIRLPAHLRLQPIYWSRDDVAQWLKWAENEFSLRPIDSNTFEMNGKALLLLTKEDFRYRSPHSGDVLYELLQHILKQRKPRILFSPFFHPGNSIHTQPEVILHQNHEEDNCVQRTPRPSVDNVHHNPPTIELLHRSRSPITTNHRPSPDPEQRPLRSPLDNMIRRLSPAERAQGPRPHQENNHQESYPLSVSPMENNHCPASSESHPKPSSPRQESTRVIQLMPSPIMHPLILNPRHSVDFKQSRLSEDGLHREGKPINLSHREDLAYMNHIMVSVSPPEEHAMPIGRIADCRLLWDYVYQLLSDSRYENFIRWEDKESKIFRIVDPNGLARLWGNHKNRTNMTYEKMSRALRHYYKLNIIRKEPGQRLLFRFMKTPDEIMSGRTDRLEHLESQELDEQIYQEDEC
In short: as §1

ETV2 = target: T12, ETV2 (Homo sapiens, UniProt O00321 1-342)
T12 sequence: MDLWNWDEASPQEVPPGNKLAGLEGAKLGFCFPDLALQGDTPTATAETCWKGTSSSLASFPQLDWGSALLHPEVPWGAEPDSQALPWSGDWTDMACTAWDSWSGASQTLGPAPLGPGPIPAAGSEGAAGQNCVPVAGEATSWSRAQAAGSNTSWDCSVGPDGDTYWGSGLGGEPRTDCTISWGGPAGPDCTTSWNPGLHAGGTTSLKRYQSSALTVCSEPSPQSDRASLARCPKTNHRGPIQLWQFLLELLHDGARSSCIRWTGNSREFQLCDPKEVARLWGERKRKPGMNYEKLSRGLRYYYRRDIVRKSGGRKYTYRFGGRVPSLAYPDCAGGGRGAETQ
In short: as §1

Sequence	binding signal (FEV)	binding signal (ETV5)	binding signal (SPIC)	binding signal (ELF4)	binding signal (ELK4)	binding signal (ELF3)	binding signal (ETV1)	binding signal (ERF)	binding signal (ETV3L)	binding signal (ETS2)	binding signal (SPDEF)	binding signal (ETV7)	binding signal (ELF5)	binding signal (ETV3)	binding signal (ETV6)	binding signal (ETV2)
AAGTTG	1.05 fold enrichment (6-mer frequency, TF over GST control)	1.16 fold enrichment (6-mer frequency, TF over GST control)	1.08 fold enrichment (6-mer frequency, TF over GST control)	1.14 fold enrichment (6-mer frequency, TF over GST control)	1.12 fold enrichment (6-mer frequency, TF over GST control)	1.12 fold enrichment (6-mer frequency, TF over GST control)	1.02 fold enrichment (6-mer frequency, TF over GST control)	1.08 fold enrichment (6-mer frequency, TF over GST control)	1.11 fold enrichment (6-mer frequency, TF over GST control)	1.11 fold enrichment (6-mer frequency, TF over GST control)	1.02 fold enrichment (6-mer frequency, TF over GST control)	1.26 fold enrichment (6-mer frequency, TF over GST control)	1.17 fold enrichment (6-mer frequency, TF over GST control)	1.07 fold enrichment (6-mer frequency, TF over GST control)	1.17 fold enrichment (6-mer frequency, TF over GST control)	
GCCCAT	1.09 fold enrichment (6-mer frequency, TF over GST control)	1.03 fold enrichment (6-mer frequency, TF over GST control)	1.12 fold enrichment (6-mer frequency, TF over GST control)	1.07 fold enrichment (6-mer frequency, TF over GST control)	1.23 fold enrichment (6-mer frequency, TF over GST control)			1.05 fold enrichment (6-mer frequency, TF over GST control)		1 fold enrichment (6-mer frequency, TF over GST control)			1.01 fold enrichment (6-mer frequency, TF over GST control)	1.01 fold enrichment (6-mer frequency, TF over GST control)		1.01 fold enrichment (6-mer frequency, TF over GST control)
